Among the data in PubChem BioAssay (Tox21) are Potency and activity change, positive = activation values, retold here.

The nature of assay [1]: qHTS assay to identify small molecule antagonists of the constitutive androstane receptor (CAR) signaling pathway - cell viability counter screen (AID 1224837). Note: nearly all actives have a fitted effect of over 45% in size. Note: potency is the fitted concentration of half-maximal effect. An outline of the steps: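 Viability was measured with CellTiter-Fluor in a HepG2 line carrying stably transfected hCAR and a CYP2B6-2.2kb construct. Cells were exposed for 23 hr at 37 C to 15 compound concentrations with 50 nM CITCO as agonist.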
Background: In qHTS, concentration-response curves come from the screen itself.

For assay [2], the target named is Nuclear receptor subfamily 1 group I member 3 (Homo sapiens) (UniProt Q14994). Put plainly: qHTS assay to identify small molecule antagonists of the constitutive androstane receptor (CAR) signaling pathway (AID 1224838).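 Note: HepG2 cells stably expressing hCAR with CYP2B6 luciferase reporter stimulated by CITCO; nearly all actives have a fitted effect of over 40% in size.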 Note: potency is the fitted concentration of half-maximal effect. An outline of the steps:
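Antagonist mode used CITCO at a final 50 nM to activate CAR in human hepatoma HepG2 cells carrying stable hCAR and a 2.2 kb CYP2B6 promoter-luciferase construct. Compounds were tested at 15 concentrations over 24 h, with luminescence as the end point.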

For assay [3] the target is unchanged. In words: qHTS assay to identify small molecule agonists of the constitutive androstane receptor (CAR) signaling pathway (AID 1224839). Note: nearly all actives have a fitted effect of over 15% in size. An outline of the steps: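 Stable hCAR/CYP2B6-2.2kb HepG2 line in DMEM with 10% FBS; compounds (15 concentrations) and 0.75 uM PK11195 final, 24 h at 37 C/5% CO2, then ONE-Glo luminescence after 30 min.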
Assay [4] is described as follows: qHTS assay to identify small molecule antagonists of the estrogen related receptor signaling pathway with the pleiotropic PPARgamma coactivator (PGC) from Tox21 10K library - cell viability counter screen (AID 1224840; active = well fitted cell-killing curve with a large enough effect in the repeat runs, not every such curve was filed as active; note: nearly all actives have a fitted effect of over 40% in size; note: potency is the fitted concentration of half-maximal effect). An outline of the steps:
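Multiplexed viability counter screen in the PGC/ERR cell line: cells treated with DMSO-dissolved compounds for 17.5 hours at 37 C, then viability measured as CellTiter-Fluor fluorescence.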

The target of assay [5] is Thyrotropin receptor (Homo sapiens) (UniProt P16473). Put plainly: qHTS assay to identify small molecule agonists of the thyroid stimulating hormone receptor (TSHR) signaling pathway (AID 1224843; calls by dose curve; note: nearly all actives have a fitted effect of over 45% in size; note: potency is the fitted concentration of half-maximal effect). In a few lines:
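Compounds are titrated over 15 concentrations, in triplicate, onto TSHR-HEK293 cells seeded at 800/well. Plates sit 30 min at room temperature before cAMP-d2 and anti-cAMP cryptate are added; signal is read after a further hour.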

Assay [6] is described as follows: qHTS assay to identify small molecule agonists of the hypoxia (HIF-1) signaling pathway - cell viability counter screen (AID 1224844; calls by dose curve; note: nearly all actives have a fitted effect of over 50% in size; note: potency is the fitted concentration of half-maximal effect). An outline of the steps: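 Cytotoxicity was measured in parallel with the HRE-driven beta-lactamase readout: after 17 hrs of compound exposure at 37C, HRE-bla ME-180 cells received CellTiter-Glo and luminescence was recorded 30 min later.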

The nature of assay [7]: qHTS assay to identify small molecule agonists of H2AX (AID 1224845; active = well fitted activation curve with a large enough effect in the signal ratio in the repeat runs, not every such curve was filed as active; the % refers to the signal ratio). An outline of the steps:
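Wild-type CHO-K1 cells plated overnight, then exposed 3 hr at 37C to compounds at 15 concentrations (0.76% DMSO). Lysed, then HTRF anti-pH2AX(S139)-cryptate/anti-H2AX-d2 detection after 24 hr at room temperature; emissions 665 and 620 nm.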

Assay [8] can be described thus: qHTS assay to identify small molecule agonists of the hypoxia (HIF-1) signaling pathway (AID 1224846; active = well fitted activation curve with a large enough effect in the signal ratio in the repeat runs, not every such curve was filed as active; the % refers to the signal ratio). An outline of the steps: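 Compounds from the Tox21 10K library, dissolved in DMSO, are tested for induction of a hypoxia response element–controlled beta-lactamase reporter in ME-180 cells. Exposure lasts 17 hrs at 37C after a 5 hr settling period, followed by CCF4-AM FRET substrate.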

Assay [9] can be described thus: qHTS RealTime-Glo MT Cell Viability Assay in HepG2 cells - 24 hour (AID 1224867). Note: nearly all actives have a fitted effect of over 50% in size. Note: potency is the fitted concentration of half-maximal effect. An outline of the steps:
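qHTS, HepG2, 600 cells/well, RealTime-Glo (NanoLuc + prosubstrate) added with cells; 5 h preincubation; DMSO compound addition; 37 C; luminescence at 0/8/16/24/32/40 h.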

Assay [10] is described as follows: A CellTox Green Cytotoxicity Assay to monitor cytotoxicity in HEK293 cells - 0 hour (AID 1224869). Note: nearly all actives have a fitted effect of over 50% in size. An outline of the steps:
(§1)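 Cells (HEK293, 600/well) and dye reagent are dispensed together. After 5 h at 37 C, 23 nL compound is pinned in. Plates stay at 37 C for 40 h with fluorescence read at 0h, 8h, 16h, 24h, 32h and 40h.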

Assay [11] is described as follows: qHTS RealTime-Glo MT Cell Viability Assay in HepG2 cells - 40 hour (AID 1224870). Note: nearly all actives have a fitted effect of over 50% in size. Note: potency is the fitted concentration of half-maximal effect. In a few lines: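 HepG2 cells mixed with RealTime-Glo MT reagents (NanoLuc plus cell-permeant prosubstrate) were seeded at 600 cells/well, incubated 5 h at 37 C/5% CO2, then pinned with compounds in DMSO; nonlytic luminescence tracked viability during 40 h treatment.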
Assay [12] in a line: A CellTox Green Cytotoxicity Assay to monitor cytotoxicity in HEK293 cells - 40 hour (AID 1224871). Note: nearly all actives have a fitted effect of over 45% in size. Note: potency is the fitted concentration of half-maximal effect. An outline of the steps: as §1
Assay [13] can be described thus: qHTS RealTime-Glo MT Cell Viability Assay in HEK293 cells - 16 hour (AID 1224872). Note: nearly all actives have a fitted effect of over 50% in size. Note: potency is the fitted concentration of half-maximal effect. An outline of the steps: (§2)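 Assay medium contained NanoLuc luciferase plus cell-permeant prosubstrate, added with HEK293 cells at 600 cells/well. After 5 h at 37 C/5% CO2 compounds were added; plates stayed at 37 C for 40 h with serial luminescence reads.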
Assay [14] in a line: qHTS assay to identify small molecule antagonists of the estrogen related receptor signaling pathway with the pleiotropic PPARgamma coactivator (PGC) from Tox21 10K library (AID 1224841; call rule not given here; note: potency is the fitted concentration of half-maximal effect). An outline of the steps:
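Steps: plate 2,000 PGC/ERR cells per well; incubate 6 h at 37 C with 5% CO2; transfer compounds from DMSO stocks by pin tool; incubate 18 h at 37 C; add One-Glo; measure luminescence 30 min later.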

A short description of assay [15]: qHTS assay to identify small molecule agonists of the estrogen related receptor signaling pathway with the pleiotropic PPARgamma coactivator (PGC) from Tox21 10K library (AID 1224842). Note: nearly all actives have a fitted effect of over 15% in size. An outline of the steps:
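PGC/ERR reporter cells (NTP line) were seeded 2,000 per well, rested 6 h at 37 C/5% CO2, then pin-dosed with compounds in DMSO for 18 h at 37 C; luciferase read by One-Glo luminescence after 30 min at room temperature.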

The nature of assay [16]: qHTS assay to identify small molecule agonists of H2AX - cell viability counter screen (AID 1224847; calls by dose curve; note: nearly all actives have a fitted effect of over 30% in size; note: potency is the fitted concentration of half-maximal effect). In a few lines: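 Viability of CHO-K1 (wild type) cells after 3 hr compound exposure was measured by CellTiter-Glo luminescence.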
Assay [17] is described as follows: qHTS assay to identify small molecule antagonists of the estrogen related receptor (ERR) signaling pathway from Tox21 library (AID 1224848). Note: nearly all actives have a fitted effect of over 50% in size. Note: potency is the fitted concentration of half-maximal effect. In a few lines: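 First, 2,000 ERR cells per well were plated and held 6 h at 37 C/5% CO2. Next, compounds in DMSO were pinned in and left 18 h at 37 C. Finally, ONE-Glo was added and luminescence read after 30 min at room temperature.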

Assay [18] in a line: qHTS assay to identify small molecule agonists of the estrogen related receptor (ERR) signaling pathway from Tox21 library (AID 1224849; calls by dose curve; note: nearly all actives have a fitted effect of over 15% in size). Particulars: ERR reporter cell line, ONE-Glo luciferase, 18 h. An outline of the steps: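 Cells carrying the ERR reporter were plated and allowed to settle for 6 h, exposed to library compounds for 18 h at 37 C, then lysed with ONE-Glo and luminescence measured.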

Assay [19] is described as follows: qHTS RealTime-Glo MT Cell Viability Assay in HEK293 cells - 32 hour (AID 1224868). Note: nearly all actives have a fitted effect of over 50% in size. Note: potency is the fitted concentration of half-maximal effect. An outline of the steps:
as §2

Assay [20] is described as follows: qHTS assay to identify small molecule agonists of the constitutive androstane receptor (CAR) signaling pathway - cell viability counter screen (AID 1224836). Note: nearly all actives have a fitted effect of over 45% in size. Note: potency is the fitted concentration of half-maximal effect. An outline of the steps:
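Fluorescence from CellTiter-Fluor indicates live cells after 23 h exposure. The human hepatoma line expresses hCAR and a CYP2B6-2.2kb reporter. Incubation medium contains 0.75 uM PK11195 (final).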

Where [21] appears, read: at 92.4 µM (top of the series) unless noted.

Each structure is given as a SMILES string. Values joined by “and” are separate entries in the source; they are usually repeats but may differ in a detail not shown here. Identical values can stand only once. Values without a mark were called inactive. Records with an inconclusive call do not appear. Active and inactive are the calls of the source. Unless noted, calls come from the whole dose curve; as a rule, active = well fitted curve in the direction sought with a large enough effect in the repeat runs; inconclusive = weak or mixed curves; inactive = no such curve, though single readings can be large; an effect the other way counts as inactive or inconclusive.
% is set by controls: 0 for no effect and ±100 for the full control effect.

Chain of Nuclear receptor subfamily 1 group I member 3 (Homo sapiens) (Q14994 whole entry, looked up): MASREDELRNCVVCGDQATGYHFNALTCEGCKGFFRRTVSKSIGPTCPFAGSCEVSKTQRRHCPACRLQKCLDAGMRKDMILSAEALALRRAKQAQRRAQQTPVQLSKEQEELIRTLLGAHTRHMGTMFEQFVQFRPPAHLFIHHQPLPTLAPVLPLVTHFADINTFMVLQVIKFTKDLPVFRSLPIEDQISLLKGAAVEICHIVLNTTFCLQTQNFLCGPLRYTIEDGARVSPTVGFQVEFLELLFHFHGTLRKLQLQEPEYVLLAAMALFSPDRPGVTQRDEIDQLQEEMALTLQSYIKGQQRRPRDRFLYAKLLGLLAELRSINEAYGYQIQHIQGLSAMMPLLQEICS
Chain of Thyrotropin receptor (Homo sapiens) (P16473 whole entry, looked up): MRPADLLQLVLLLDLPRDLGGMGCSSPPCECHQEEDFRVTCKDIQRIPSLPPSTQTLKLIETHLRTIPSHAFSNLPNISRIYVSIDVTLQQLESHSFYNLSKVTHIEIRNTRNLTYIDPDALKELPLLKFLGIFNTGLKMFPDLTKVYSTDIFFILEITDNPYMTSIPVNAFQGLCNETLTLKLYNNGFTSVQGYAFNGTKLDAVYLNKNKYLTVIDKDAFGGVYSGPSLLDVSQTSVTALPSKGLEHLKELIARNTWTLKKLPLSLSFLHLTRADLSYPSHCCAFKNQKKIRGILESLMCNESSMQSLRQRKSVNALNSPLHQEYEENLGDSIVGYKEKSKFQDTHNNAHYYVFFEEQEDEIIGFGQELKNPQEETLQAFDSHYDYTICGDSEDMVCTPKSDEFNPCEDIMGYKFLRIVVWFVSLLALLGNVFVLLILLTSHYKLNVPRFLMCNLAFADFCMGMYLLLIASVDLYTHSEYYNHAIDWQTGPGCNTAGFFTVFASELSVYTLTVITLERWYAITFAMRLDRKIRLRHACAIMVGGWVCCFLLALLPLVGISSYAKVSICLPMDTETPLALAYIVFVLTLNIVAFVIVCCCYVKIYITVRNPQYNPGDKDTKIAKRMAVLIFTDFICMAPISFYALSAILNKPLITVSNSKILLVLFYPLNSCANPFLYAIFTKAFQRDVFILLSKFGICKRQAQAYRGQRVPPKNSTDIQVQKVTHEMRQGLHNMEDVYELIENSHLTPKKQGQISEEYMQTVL

Regarding `O=C(c1ccc(O)cc1O)c1ccc(O)cc1O`, the Potency result in [1], in [2], in [3], in [4], in assay [5] and in [6] was “inactive” throughout. Also, the Potency entry in assay [7], in assay [8], in [9], in assay [10], in assay [11] and in assay [12] was “inactive” throughout. Also, in assay [13], the Potency result is “inactive”.
`Cc1cc(O)c(Cl)c(C)c1Cl`: the Potency result in assay [1], in [2], in assay [3], in assay [4], in assay [14] and in assay [15] was “inactive” in each case. In addition, the Potency result in assay [6], in assay [7], in [8], in assay [17], in assay [9] and in assay [19] was “inactive” in each case. Further, the Potency entry in assay [10], in [11] and in assay [13] was “inactive” each time. Besides, the Potency in assay [16] was 101 µM (active). Further, in assay [18] (setting [21]), the activity change, positive = activation is 1.15%.
Take `COC(=O)c1cc(Cl)ccc1OC`: the Potency entry in [1], in assay [2], in [3], in assay [4], in assay [5] and in assay [6] was “inactive” throughout. Besides, the Potency result in assay [7], in assay [8], in assay [16], in [9], in [19] and in [10] was “inactive” throughout. In addition, the Potency entry in assay [12] and in assay [13] was “inactive” each time.
As to `CC(C)(C)CC(C)(C)c1ccc(OCCOCC[N+](C)(C)Cc2ccccc2)cc1`, the Potency entry in [20], in assay [15], in [7] and in assay [10] was “inactive” throughout. Further, the Potency in assay [4] is 48.5 µM (active); in assay [14], 27.3 µM (active) and 6.68 µM (active); in assay [5] it was 13.7 µM (active) and 11.9 µM (active); in [6] it was 19.5 µM (active) and 9.52 µM (active); in assay [16], 101 µM (active) and 49.2 µM (active); in assay [17], 6.85 µM (active) and 5.96 µM (active). The Potency in assay [9] was 48.9 µM (active) and 9.52 µM (active); in assay [19], 12.3 µM (active) and 9.52 µM (active); in [11], 24.5 µM (active) and 9.52 µM (active); in [13], 24.5 µM (active) and 21.3 µM (active). Further, the activity change, positive = activation in [18] (at 42.5 µM (top of the series)) was -58.4%; in assay [18] (at 92.4 µM (top of the series)), -70.8%.
Turning to `O=C1C=CC(=O)N1c1ccc(Cc2ccc(N3C(=O)C=CC3=O)cc2)cc1`, the Potency was 54.5 µM (active) in [20]; 27.3 µM (active) in assay [2]; 27.3 µM (active) in assay [4]; 11 µM (active) in [6]; 50.5 µM (active) in assay [16]; 12.3 µM (active) in [9]. For the same compound, the Potency was 11 µM (active) in assay [19], 15.5 µM (active) in assay [11], 11 µM (active) in [12] and 17.4 µM (active) in assay [13]. In addition, the Potency result in [3], in assay [7] and in assay [10] was “inactive” throughout.
Regarding `CCC(C)Nc1ccc(NC(C)CC)cc1` (centres undefined), the Potency was 31.2 µM (active) in assay [1]; 27.8 µM (active) in [2]; 15.7 µM (active) in assay [4]; 8.8 µM (active) in [14]; 12.5 µM (active) in [6]; 23 µM (active) in assay [16]. Further, the Potency was 6.23 µM (active) in assay [17]; 17.7 µM (active) in assay [9]; 4.45 µM (active) in [19]; 17.7 µM (active) in assay [11]; 12.5 µM (active) in assay [12]; 4.45 µM (active) in assay [13]. In addition, the Potency result in assay [3], in assay [15] and in assay [10] was “inactive” in each case. For the same compound, the activity change, positive = activation in assay [18] (setting [21]) is -80.2%.
